Compounds with a hit are over-represented: about 19% of the library has one in this group of screens.
DT40 TDP1 no CPT = qHTS for Inhibitors of human tyrosyl-DNA phosphodiesterase 1 (TDP1): qHTS in cells in absence of CPT. DT40 Tdp1-/- hTDP1 cells, no CPT, ATP luminescence, 48 h. Potency, µM (series often up to 46.2 µM), without a hit: at the top dose activity change, negative = growth inhibition, most hits filed as inhibitors. 420,000 tested, 15% active; note: nearly all actives have a fitted effect of over 55% in size
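Camptothecin absent (DMSO only). Human TDP1-complemented DT40 knockout cells, 400 cells/well, 37 °C for minimum 48 hr; ATP measured via CellTiter-Glo, 30 min dark incubation, luminescence.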
HT1080-NT tox = kills 2HG-producing HT-1080-NT fibrosarcoma cells; HT-1080-NT fibrosarcoma viability, CellTiter-Glo ATP luminescence, 48 h; Potency, µM (top dose mostly 46.1 µM), without a hit: top-dose activity, negative = less viability, hits mostly cytotoxic; 360,000 tested, 1.6% active; AID 686970;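 note: NT is the 2HG producing partner of a matched IDH1 knockdown line; 0% = DMSO-treated cells and -100% = media-only wells without cells; nearly all actives have a fitted effect of over 55% in size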
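HT-1080-NT fibrosarcoma cells (2HG-overproducing), 750 cells/well in RPMI with 5% FBS, dosed after 2 h and incubated 48 h at 37C. CellTiter-Glo luminescence normalized to DMSO and no-cell wells; concentration-response curves fitted and classed.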
DT40 TDP1 CPT = DT40-hTDP1 cell growth loss with CPT. 420,000 tested, 12% active. Potency, µM (highest dose often 46.2 µM), without a hit: at the highest dose activity change, negative = growth inhibition, hits mostly inhibitors. chicken DT40 Tdp1-/-;hTDP1 cells + 20 nM CPT, ATP luminescence, 48 h. AID 686979; note: nearly all actives have a fitted effect of over 55% in size
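Chicken DT40 Tdp1-/- cells complemented with human TDP1, 400 cells/well, exposed to compounds plus 20 nM camptothecin for at least 48 h at 37 C; viability read as ATP content by CellTiter-Glo luminescence.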
KB-3-1 tox = kills parental KB-3-1 adenocarcinoma cells. KB-3-1 viability, CellTiter-Glo ATP luminescence, 72 h. Potency, µM (titrated, usually from 46.1 µM), usual class: cytotoxic. 400,000 tested, 1.4% active. AID 1347075; note: nearly all actives have a fitted effect of over 60% in size
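Viability of parental KB-3-1 cells, measured by CellTiter-Glo luminescence, followed a 72 h incubation at 37 °C with pinned compounds in phenol-red-free DMEM containing 10% FBS.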
KB-V1 cytotox = KB-V1 MDR subline cytotoxicity; KB-V1 MDR cells viability, CellTiter-Glo, 72 h; Potency, µM (top dose mostly 46.1 µM), actives largely listed as cytotoxic; 400,000 tested, 3.4% active; AID 1347076; note: nearly all actives have a fitted effect of over 60% in size
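KB-V1, DMEM (no phenol red) + 10% FBS; cpd pin-transferred, titration series; 72 h, 37 degrees C; CellTiter-Glo, luminescence. Data normalized, curve-fit.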
HT1080 IDH1KD tx = toxicity to HT-1080 IDH1 knockdown cells (counter line) | HT-1080 IDH1 knockdown viability, ATP luminescence, 48 h | Potency, µM (doses to about 46.1 µM), for inactives: at the highest dose activity, negative = toxicity, actives largely listed as cytotoxic | 360,000 tested, 2% active;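 note: 0% = DMSO wells and -100% = cell-free medium wells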
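Assay cells: HT-1080 with IDH1 knockdown, 750 per well, RPMI/5% FBS. Exposure: 48 h at 37 °C following 2 h pre-incubation. Read: CellTiter-Glo luminescence; fitted concentration-response, curve class assigned.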
An asterisk follows results filed as active; i = inactive; ? = inconclusive; nt = not tested or not shown; [ ] = remark or other dose. Calls come from the whole dose curve; as a rule, active = well fitted curve in the direction sought with a large enough effect; inconclusive = small, poorly fitted or top-dose-only effect, or another doubt; inactive = no such curve, though single readings can be large; an effect the other way counts as inactive or inconclusive. Unless noted, % is set by controls: 0 for no effect and ±100 for the full control effect; potency is the fitted concentration of half-maximal effect.

SMILES	DT40 TDP1 no CPT	HT1080-NT tox	DT40 TDP1 CPT	KB-3-1 tox	KB-V1 cytotox	HT1080 IDH1KD tx
CC(O)(c1cccc(F)c1)c1nc(-c2cncnc2)cs1 (configuration not stated)	-24%	11%	?	i	i	6%
Cc1ccc(S(=O)(=O)c2cn(CC(=O)Nc3ccc4c(c3)OCO4)c3ccc(F)cc3c2=O)cc1	-30%	nt	-26%	?	?	nt
COC(=O)c1ccc2nc(-c3ccc(OC)c(OC)c3)c(Cc3ccc(C)cc3)n2c1	21µM*	?	?	i	i	?
COc1ccc(OC)c(C2=CC(=O)C[C@H](c3ccc4c(c3)OCO4)C2)c1	10µM*	?	7.3µM*	10µM*	?	?
CSc1ccccc1OCc1cc(C(=O)N2CCCC2c2nonc2C)no1 (configuration not stated)	21µM*	11%	23µM*	i	i	-6%
O=C(N/N=C/c1cccc2ccccc12)c1ccncc1	-16%	6%	2%	i	?	6%
COc1cccc(/C=C/c2ccnc3ccccc23)c1OC	11µM*	nt	?	i	i	nt
C=C1CCC[C@]2(C)C[C@H]3OC(=O)C(CNCC(OC)OC)[C@H]3CC12 (some centres not stated)	18µM*	-21%	?	i	i	?
C#C[C@]1(OC(C)=O)CC[C@H]2[C@@H]3CCC4=CC(=O)CC[C@@H]4[C@H]3CC[C@@]21C	12µM*	nt	8.4µM*	nt	nt	nt
COc1cccc(CN(C)C(=O)CCN(c2ccccc2)S(=O)(=O)c2ccc(C)cc2)c1OC	16µM*	-15%	26µM*	i	i	-20%
COc1cc(O)c2c(=O)cc(C)oc2c1CC=C(C)C	-23%[9.04 µM]	nt	3%[9.04 µM]	nt	nt	nt
Cc1cc(C(=O)Nc2ccccc2)oc(=O)c1	?	5%	?	i	i	2%
Cc1cc(C)c2cc(C#N)c(N3CCCN(S(=O)(=O)c4ccccc4)CC3)nc2c1	?	7%	-7%	i	i	2%
CCCCn1c(=NC(=O)c2cccnc2)c(C(=O)OCC)cc2c(=O)n3ccccc3nc21	16µM*	6%	23µM*	?	?	-2%
CCCCCCCCC(=O)N1CCN(c2cc3c(cc2F)c(=O)c(C(=O)O)cn3CC)CC1	-15%	18%	-24%	i	i	19%
O=C(NCc1ccccc1Cl)c1ccc2c(c1)SC1=NS(=O)(=O)CCN12	?	28%	?	?	i	0%
COc1ccc(S(=O)(=O)N2CCOC2CNC(=O)C(=O)NCc2ccc3c(c2)OCO3)cc1C (configuration not stated)	?	-5%	?	i	i	-7%
CCOC(=O)c1ccc(Oc2nc(NC(C)(C)C)nc(N(C)C)n2)cc1	21µM*	?	13µM*	i	i	?
NS(=O)(=O)c1ccc(NCc2ccccc2OCc2ccccc2F)cc1	?	-15%	?	i	?	-8%
Cc1oc2ccc(O)c(CN(C)Cc3ccccc3)c2c1C(=O)Nc1cccc(C(F)(F)F)c1	5.2µM*	nt	5.8µM*	nt	nt	nt
O=C1Nc2cc(C(=O)N3CCOCC3)ccc2S/C1=C\c1ccccc1	23µM*	4%	?	i	?	-2%
Cc1ccsc1CN1CCc2nc(Nc3ccccc3)ncc2C1	?	nt	?	?	i	nt
CC1(C(=O)NS(=O)(=O)Cc2ccccc2C(F)(F)F)CCN1C(=O)Cc1ccsc1 (configuration not stated)	?	7%	?	i	i	7%
CCN(CC#CCC(O)(c1ccccc1)c1ccccc1)C(C)C	-29%	0%	-11%	i	i	-8%
O=C(Nc1cccc(S(=O)(=O)N2CCCCC2)c1)c1ccccc1NS(=O)(=O)c1ccc(F)cc1	21µM*	?	?	?	21µM*	23µM*
SMILES	DT40 TDP1 no CPT	HT1080-NT tox	DT40 TDP1 CPT	KB-3-1 tox	KB-V1 cytotox	HT1080 IDH1KD tx
COCCNC(=O)CN1N=C(c2ccc(C)cc2)CCC1=O	-12%	-15%	-7%	i	i	4%
N#Cc1c(C(F)(F)F)cc(-c2ccccc2)nc1SCCN1CCOCC1	?	-2%	21µM*	i	i	0%
CC1(NC(=O)c2cc(Cl)nc3ccccc23)CCS(=O)(=O)C1 (configuration not stated)	11%	5%	2%	i	?	5%
CC1Cc2nc(SCC(=O)N3CCCc4ccccc43)n(C)c(=O)c2S1 (configuration not stated)	13µM*	-9%	?	i	i	-2%
CCOc1ccc2[nH]c(=O)c(C(c3nnnn3Cc3ccco3)N3CCC(C)CC3)cc2c1 (configuration not stated)	26µM*	0%	-79%	i	i	-1%
CCOc1ccc(NC(=O)CN2CCN(CC(=O)Nc3ccccc3OCC)CC2)cc1	21µM*	nt	16µM*	i	i	nt
CC1CCC2C(=O)N(c3ccc(Cc4ccncc4)cc3)C(=O)C2C1 (configuration not stated)	10µM*	?	5.8µM*	4.6µM*	10µM*	?
COc1ccc(S(=O)(=O)N2CCN(C(=O)c3c(C)nn(-c4ccccc4)c3Cl)CC2)cc1	23µM*	-5%	?	i	?	-7%
COc1ccc(OC)c(Nc2ncc3c(n2)CCN(Cc2cc(OC)c(OC)c(OC)c2)C3)c1	7.3µM*	nt	5.8µM*	i	i	nt
CNC(=S)N/N=C/c1c(C)nn(-c2cccc(Cl)c2)c1Cl	-3%	-21%	-11%	i	i	?
CCOC(=O)c1c(CC(C)C)csc1NC=O	3%	-11%	-6%	16µM*	4.6µM*	-11%
CCN(CC)C(=O)CSc1nc2ccsc2c(=O)n1CCCC(=O)NCCc1ccc(S(N)(=O)=O)cc1	29µM*	3%	4.1µM*	i	i	6%
CS(=O)(=O)N1Cc2cc(C(=O)NCC3CC3)nc(-c3cccc(-c4cccnc4)c3)c2[C@H]1CCO	-28%	-6%	-16%	i	i	0%
COc1cccc2cc(C(=O)N(Cc3cccs3)Cc3cccs3)c(=O)oc12	?	nt	-7%	i	i	nt
Cc1cc(C)cc(NS(=O)(=O)c2ccc3[nH]cc(C(=O)NC4CCCCC4)c(=O)c3c2)c1	16µM*	nt	23µM*	i	i	nt

From PubChem
